Data as given in the supplement of paper PMC10849652.
Targets with a hit are over-represented here; the source holds about 8,800 in all. About 0.5% of all pairs of compound and target were hits. A number with no mark means an inactive call.

Experiments:
Assay in all cases: log2 fold change, soluble protein after heating vs DMSO (PISA); higher = thermal stabilisation; K562 lysate, 10 uM; active = over 0.2 and 3.5 SD of the protein, either way, in both replicates (recomputed)
[1] = compound: CC(C)(C)Cn1c(N)nc2ccc(-c3[nH]c(C(C)(C)C)nc3-c3ccc(F)cc3)nc21 [ralimetinib]
How it was run: (§1)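 The values are log-two fold changes in thermal stability compared with solvent controls and come from duplicates. They were obtained by TMTpro 16plex LC-MS/MS, with channel sums equalised, on the supernatant after 21,000xg for 90 min. That supernatant came from crude K562 extract at 1 mg/mL protein treated with 10 μM compound for 30 min, heated for 3 min across 48°C-58°C, pooled and brought to 0.5% NP-40 at 4°C.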

[2] = compound: CC(C)(O)CC(=O)NCCn1ccc2ncnc(Nc3ccc(Oc4cccc(C(F)(F)F)c4)c(Cl)c3)c21
How it was run: as §1

[3] = compound: CC(C)C1=C2N=C(C=C(N2N=C1)NCC3=CC=CC=C3)NCCCCCCN
How it was run: as §1

[4] = compound: CC1=C(C(CC(=O)N1)C2=CC=C(C=C2)C(F)(F)F)C(=O)NC3=C(C=C4C(=C3)C=NN4)F
How it was run: as §1

[5] = compound: CC1=C(C=C(C=C1)NC(=O)C2=CC(=CC=C2)C(C)(C)C#N)NC3=CC4=C(C=C3)N=CN(C4=O)C
How it was run: as §1

[6] = compound: CC1=C(C=C(C=C1)NC(=O)C2=CC(=CC=C2)N(C)C)NC(=O)C3=CC=C(C=C3)O
How it was run: as §1

[7] = compound: CC1=C(C2=C(C=C1)C(=O)C3=CC=CC=C3N2CCCN)C
How it was run: as §1

[8] = compound: CC(=O)c1cnc2ccc(-c3cc(Cl)c(O)c(Cl)c3)nc2c1N[C@H]1CC[C@H](CN(C)C)CC1
How it was run: as §1

[9] = compound: CC1=CC=C(C=C1)SC2=C3C=C(SC3=CN=C2)C(=O)N
How it was run: as §1

UniProt O14810, sequence (O14810 whole entry, looked up): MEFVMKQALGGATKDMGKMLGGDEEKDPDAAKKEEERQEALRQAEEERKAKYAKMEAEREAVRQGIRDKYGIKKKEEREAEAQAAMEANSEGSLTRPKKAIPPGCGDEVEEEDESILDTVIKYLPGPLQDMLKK
UniProt P48729, sequence (P48729 whole entry, looked up): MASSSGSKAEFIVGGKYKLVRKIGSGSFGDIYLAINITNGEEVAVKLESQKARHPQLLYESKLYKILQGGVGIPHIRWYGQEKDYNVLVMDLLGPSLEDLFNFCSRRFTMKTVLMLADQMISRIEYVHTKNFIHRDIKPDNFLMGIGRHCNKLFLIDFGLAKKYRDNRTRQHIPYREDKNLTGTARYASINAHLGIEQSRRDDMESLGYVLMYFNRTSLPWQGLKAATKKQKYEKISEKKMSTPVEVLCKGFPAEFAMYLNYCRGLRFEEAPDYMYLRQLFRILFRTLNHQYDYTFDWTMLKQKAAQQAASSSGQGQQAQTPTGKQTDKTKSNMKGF
UniProt Q7L7V1, sequence (Q7L7V1 whole entry, looked up): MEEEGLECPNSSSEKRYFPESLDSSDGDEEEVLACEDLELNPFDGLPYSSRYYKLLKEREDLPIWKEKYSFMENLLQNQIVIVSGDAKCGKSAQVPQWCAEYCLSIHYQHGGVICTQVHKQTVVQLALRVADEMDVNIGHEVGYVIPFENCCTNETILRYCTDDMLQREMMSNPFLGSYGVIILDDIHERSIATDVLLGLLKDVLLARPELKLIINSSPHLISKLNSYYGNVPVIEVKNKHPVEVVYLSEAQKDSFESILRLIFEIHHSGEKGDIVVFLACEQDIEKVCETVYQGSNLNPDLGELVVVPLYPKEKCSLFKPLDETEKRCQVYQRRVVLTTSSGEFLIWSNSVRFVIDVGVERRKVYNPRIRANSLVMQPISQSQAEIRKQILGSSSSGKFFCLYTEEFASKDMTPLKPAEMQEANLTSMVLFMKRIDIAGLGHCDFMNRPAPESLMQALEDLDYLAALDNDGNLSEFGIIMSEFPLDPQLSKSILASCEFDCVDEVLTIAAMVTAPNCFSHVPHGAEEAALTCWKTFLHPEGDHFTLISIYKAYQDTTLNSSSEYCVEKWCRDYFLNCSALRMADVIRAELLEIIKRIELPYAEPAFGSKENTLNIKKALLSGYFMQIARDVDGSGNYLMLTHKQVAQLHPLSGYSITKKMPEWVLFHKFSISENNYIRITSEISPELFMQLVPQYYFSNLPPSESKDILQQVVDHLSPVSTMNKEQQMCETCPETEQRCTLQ
UniProt O75122, sequence (O75122 whole entry, looked up): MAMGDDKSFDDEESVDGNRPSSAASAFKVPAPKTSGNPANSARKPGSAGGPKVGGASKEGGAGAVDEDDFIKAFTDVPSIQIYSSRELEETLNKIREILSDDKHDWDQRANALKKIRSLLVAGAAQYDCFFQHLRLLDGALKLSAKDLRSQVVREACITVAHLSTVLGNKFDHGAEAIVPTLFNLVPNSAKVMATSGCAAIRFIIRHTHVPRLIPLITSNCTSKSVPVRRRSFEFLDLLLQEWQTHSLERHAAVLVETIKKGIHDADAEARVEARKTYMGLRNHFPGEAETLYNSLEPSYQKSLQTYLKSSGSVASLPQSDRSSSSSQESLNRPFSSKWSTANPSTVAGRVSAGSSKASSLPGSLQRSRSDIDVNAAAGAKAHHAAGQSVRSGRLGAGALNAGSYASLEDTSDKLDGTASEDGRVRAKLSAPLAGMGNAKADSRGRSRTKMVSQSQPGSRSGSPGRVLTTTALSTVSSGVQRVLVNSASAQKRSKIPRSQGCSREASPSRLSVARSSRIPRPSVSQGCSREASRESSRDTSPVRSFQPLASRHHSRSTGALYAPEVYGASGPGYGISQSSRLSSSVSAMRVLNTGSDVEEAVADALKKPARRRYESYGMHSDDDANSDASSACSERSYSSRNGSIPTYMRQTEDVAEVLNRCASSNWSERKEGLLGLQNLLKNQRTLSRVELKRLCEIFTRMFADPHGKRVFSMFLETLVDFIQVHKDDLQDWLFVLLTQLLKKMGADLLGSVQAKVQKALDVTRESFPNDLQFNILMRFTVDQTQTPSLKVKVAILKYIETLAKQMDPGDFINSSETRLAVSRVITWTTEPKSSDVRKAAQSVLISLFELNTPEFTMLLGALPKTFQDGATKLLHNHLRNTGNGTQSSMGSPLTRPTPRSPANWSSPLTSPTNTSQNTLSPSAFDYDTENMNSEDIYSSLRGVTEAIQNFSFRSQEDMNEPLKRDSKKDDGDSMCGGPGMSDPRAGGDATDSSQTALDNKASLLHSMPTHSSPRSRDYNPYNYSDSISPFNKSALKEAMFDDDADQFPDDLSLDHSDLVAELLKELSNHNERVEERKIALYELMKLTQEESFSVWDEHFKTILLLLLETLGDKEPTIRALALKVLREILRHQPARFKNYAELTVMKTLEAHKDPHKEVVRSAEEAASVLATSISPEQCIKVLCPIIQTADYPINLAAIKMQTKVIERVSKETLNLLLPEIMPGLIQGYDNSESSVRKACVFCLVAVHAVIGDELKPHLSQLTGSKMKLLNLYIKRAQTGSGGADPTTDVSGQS
UniProt Q96SQ9, sequence (Q96SQ9 whole entry, looked up): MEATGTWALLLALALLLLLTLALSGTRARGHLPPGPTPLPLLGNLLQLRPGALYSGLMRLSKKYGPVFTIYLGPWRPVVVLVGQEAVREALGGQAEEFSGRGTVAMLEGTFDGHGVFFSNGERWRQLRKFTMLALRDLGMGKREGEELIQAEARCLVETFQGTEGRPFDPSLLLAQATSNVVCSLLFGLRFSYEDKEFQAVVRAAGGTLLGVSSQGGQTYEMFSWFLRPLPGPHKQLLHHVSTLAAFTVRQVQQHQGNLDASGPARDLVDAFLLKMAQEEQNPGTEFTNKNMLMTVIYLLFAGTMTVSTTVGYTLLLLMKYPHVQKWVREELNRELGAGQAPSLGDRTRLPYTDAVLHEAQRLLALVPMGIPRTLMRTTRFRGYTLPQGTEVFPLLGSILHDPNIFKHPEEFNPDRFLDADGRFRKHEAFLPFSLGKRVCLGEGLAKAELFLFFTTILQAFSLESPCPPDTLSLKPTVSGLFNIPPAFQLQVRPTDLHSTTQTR
UniProt P30622, sequence (P30622 whole entry, looked up): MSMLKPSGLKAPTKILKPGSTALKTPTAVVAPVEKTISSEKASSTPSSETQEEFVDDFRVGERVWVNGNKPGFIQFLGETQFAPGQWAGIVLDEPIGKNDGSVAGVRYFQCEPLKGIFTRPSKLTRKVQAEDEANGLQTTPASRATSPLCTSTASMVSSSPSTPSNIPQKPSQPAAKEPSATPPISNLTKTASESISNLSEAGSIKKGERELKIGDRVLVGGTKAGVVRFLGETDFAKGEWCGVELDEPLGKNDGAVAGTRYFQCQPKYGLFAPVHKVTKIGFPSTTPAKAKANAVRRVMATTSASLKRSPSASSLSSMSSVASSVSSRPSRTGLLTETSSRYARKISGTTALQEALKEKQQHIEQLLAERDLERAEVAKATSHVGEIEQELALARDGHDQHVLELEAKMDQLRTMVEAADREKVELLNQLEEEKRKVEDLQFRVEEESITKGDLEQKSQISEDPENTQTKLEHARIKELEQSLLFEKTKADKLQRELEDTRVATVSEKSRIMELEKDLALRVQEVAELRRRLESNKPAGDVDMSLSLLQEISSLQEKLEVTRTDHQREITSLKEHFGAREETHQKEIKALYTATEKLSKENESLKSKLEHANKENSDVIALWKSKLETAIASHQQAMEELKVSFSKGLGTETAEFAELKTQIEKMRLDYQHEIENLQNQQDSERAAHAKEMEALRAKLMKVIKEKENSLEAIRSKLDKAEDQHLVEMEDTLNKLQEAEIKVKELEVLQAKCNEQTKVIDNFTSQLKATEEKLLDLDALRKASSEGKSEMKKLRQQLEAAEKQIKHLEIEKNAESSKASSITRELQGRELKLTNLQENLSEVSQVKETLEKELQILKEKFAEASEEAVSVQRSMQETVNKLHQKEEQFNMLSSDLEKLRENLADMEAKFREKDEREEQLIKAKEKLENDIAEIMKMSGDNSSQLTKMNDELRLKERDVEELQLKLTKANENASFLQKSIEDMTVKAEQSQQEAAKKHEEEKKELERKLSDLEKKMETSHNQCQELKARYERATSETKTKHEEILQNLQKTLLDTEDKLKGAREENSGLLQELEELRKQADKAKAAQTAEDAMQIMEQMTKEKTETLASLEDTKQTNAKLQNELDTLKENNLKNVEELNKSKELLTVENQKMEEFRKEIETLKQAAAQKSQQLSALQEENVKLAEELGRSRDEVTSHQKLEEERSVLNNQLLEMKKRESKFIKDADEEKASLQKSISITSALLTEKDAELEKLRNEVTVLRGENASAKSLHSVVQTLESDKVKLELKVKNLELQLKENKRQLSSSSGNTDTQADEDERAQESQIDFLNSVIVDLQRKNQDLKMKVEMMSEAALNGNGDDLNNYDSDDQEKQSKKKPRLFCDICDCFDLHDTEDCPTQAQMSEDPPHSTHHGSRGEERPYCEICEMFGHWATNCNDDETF
UniProt Q5D0E6, sequence (Q5D0E6 whole entry, looked up): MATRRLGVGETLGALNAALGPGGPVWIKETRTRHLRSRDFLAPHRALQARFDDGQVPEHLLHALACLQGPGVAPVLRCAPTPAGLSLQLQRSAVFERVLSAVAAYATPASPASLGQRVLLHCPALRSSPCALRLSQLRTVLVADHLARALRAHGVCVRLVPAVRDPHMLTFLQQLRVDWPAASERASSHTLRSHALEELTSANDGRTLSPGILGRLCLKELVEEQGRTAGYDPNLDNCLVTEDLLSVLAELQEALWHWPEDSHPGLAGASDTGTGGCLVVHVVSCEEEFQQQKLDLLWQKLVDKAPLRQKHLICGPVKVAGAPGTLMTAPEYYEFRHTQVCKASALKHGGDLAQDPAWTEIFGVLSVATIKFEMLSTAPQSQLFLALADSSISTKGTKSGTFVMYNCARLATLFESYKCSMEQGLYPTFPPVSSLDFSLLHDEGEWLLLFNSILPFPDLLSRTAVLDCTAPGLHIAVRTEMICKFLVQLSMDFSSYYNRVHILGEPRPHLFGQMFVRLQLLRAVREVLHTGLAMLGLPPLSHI

| Target | log2 fold change [1] | log2 fold change [2] | log2 fold change [3] | log2 fold change [4] | log2 fold change [5] | log2 fold change [6] | log2 fold change [7] | log2 fold change [8] | log2 fold change [9] |
| --- | --- | --- | --- | --- | --- | --- | --- | --- | --- |
| DHX32 (UniProt Q7L7V1) | 0.096 | -0.144 | -0.387 (active) | 0.016 | -0.023 | 0.017 | – | – | – |
| CSNK1A1 isoform 3 (UniProt P48729) | 0.13 | 0.253 | – | – | – | 0.143 | -0.061 | – | – |
| CLIP1 isoform 2 (UniProt P30622) | -0.002 | -0.04 | -0.054 | 0.017 | 0.053 | 0.021 | -0.025 | 0.05 | -0.088 |
| CNNM2 (UniProt Q9H8M5) | 0.31 | 0.348 (active) | 0.048 | – | -0.054 | -0.157 | -0.031 | 0.004 | -0.015 |
| CLASP2 (UniProt O75122) | 0.075 | 0.069 | – | 0.044 | -0.098 | 0.001 | – | -0.048 | -0.028 |
| DALRD3 (UniProt Q5D0E6) | – | – | -0.024 | – | – | – | – | 0.028 | 0.037 |
| CYP2S1 isoform 2 (UniProt Q96SQ9) | 0.048 | 0 | 0.061 | – | -0.028 | 0.07 | -0.084 | 0.146 | -0.229 |
| CLCN3 isoform 2 (UniProt P51790) | 0.02 | -0.032 | -0.035 | -0.017 | 0.029 | 0.048 | -0.066 | 0.029 | -0.013 |
| CLCN3 (UniProt P51790) | 0.038 | 0.05 | -0.089 | -0.03 | -0.155 | -0.017 | 0.024 | 0.038 | 0.079 |
| CLIP1 isoform 1 (UniProt P30622) | 0.004 | 0 | -0.008 | -0.01 | 0.006 | 0.003 | -0.016 | -0.005 | -0.004 |
| CSNK1G3 isoform 4 (UniProt Q9Y6M4) | – | – | – | – | – | – | – | 0.235 | -0.142 |
| CORO7 (UniProt P57737) | -0.039 | 0.06 | -0.076 | -0.202 | -0.229 | 0.134 | 0.067 | – | – |
| DNAJC24 (UniProt Q6P3W2) | -0.052 | 0.113 | -0.067 | -0.048 | 0.031 | 0.047 | 0.064 | -0.12 | 0.064 |
| CPLX1 (UniProt O14810) | 0.079 | -0.139 | – | – | – | 0.037 | 0.874 (active) | -0.071 | 0.119 |
